Laboratory results from the supplement of paper PMC11732987, “Enantioselective OTUD7B fragment discovery through chemoproteomics screening and high-throughput optimisation” (Communications Chemistry, 2025).

Legend:
Assay in all cases: log2 ratio of Biotin-Ahx-Ub-VS probe labelling (fragment/DMSO); higher = less target engagement (more negative = stronger competition), active = hit call of the paper (q ≤ 0.05, log2 ratio ≤ -1)
Conditions in all cases: compound concentration: 200 uM; treatment time: 3 h
USP34 = USP34 (UniProt Q70CQ2)
Outline: (§1)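 Average log2 ratios of fragment over vehicle were obtained by unpaired t-test from global-median-normalised Spectronaut label-free quantities. Proteins with ≥2 unique peptides were included. HEK293T lysate (495 µg per sample) was treated in triplicate with fragment at 200 µM or vehicle for 3 h, then with Biotin-Ahx-Ub-VS at 0.5 µM final for 1 h, and labelled DUBs were NeutrAvidin-enriched and run by diaPASEF LC-MS/MS.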

USP36 = biological target: T1, USP36 (UniProt Q9P275)
T1 sequence (whole entry): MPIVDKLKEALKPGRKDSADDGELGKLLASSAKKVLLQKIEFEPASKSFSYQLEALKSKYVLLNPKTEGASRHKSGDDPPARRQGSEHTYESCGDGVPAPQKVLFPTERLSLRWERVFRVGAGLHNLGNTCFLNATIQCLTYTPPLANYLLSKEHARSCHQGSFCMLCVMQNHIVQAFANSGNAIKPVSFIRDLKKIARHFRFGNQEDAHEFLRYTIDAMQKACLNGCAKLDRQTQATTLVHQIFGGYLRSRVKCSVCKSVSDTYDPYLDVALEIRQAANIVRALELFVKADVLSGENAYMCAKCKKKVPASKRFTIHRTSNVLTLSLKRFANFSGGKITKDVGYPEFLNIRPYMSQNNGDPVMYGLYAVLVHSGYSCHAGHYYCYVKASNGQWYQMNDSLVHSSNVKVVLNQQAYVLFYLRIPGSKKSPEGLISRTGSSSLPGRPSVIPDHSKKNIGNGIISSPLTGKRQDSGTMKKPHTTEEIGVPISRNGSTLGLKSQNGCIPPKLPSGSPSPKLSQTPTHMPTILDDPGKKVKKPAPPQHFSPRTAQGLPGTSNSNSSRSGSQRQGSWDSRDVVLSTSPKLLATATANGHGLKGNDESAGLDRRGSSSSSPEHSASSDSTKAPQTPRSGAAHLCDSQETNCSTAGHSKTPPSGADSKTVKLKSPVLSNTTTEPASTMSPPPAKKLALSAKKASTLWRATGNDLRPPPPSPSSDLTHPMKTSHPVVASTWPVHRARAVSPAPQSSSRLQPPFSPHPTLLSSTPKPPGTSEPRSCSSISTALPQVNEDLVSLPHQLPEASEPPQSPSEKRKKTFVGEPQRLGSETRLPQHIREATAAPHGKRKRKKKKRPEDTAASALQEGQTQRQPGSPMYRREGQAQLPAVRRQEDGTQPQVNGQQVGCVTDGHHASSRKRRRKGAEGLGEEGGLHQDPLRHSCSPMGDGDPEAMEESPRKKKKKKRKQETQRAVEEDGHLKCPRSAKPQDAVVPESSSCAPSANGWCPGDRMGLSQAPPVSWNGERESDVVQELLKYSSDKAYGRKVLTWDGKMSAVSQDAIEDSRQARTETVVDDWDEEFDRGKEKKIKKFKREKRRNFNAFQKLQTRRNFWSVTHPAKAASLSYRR
Outline: as §1

USP38 = biological target: T2, USP38 (UniProt Q8NB14)
T2 sequence (whole entry): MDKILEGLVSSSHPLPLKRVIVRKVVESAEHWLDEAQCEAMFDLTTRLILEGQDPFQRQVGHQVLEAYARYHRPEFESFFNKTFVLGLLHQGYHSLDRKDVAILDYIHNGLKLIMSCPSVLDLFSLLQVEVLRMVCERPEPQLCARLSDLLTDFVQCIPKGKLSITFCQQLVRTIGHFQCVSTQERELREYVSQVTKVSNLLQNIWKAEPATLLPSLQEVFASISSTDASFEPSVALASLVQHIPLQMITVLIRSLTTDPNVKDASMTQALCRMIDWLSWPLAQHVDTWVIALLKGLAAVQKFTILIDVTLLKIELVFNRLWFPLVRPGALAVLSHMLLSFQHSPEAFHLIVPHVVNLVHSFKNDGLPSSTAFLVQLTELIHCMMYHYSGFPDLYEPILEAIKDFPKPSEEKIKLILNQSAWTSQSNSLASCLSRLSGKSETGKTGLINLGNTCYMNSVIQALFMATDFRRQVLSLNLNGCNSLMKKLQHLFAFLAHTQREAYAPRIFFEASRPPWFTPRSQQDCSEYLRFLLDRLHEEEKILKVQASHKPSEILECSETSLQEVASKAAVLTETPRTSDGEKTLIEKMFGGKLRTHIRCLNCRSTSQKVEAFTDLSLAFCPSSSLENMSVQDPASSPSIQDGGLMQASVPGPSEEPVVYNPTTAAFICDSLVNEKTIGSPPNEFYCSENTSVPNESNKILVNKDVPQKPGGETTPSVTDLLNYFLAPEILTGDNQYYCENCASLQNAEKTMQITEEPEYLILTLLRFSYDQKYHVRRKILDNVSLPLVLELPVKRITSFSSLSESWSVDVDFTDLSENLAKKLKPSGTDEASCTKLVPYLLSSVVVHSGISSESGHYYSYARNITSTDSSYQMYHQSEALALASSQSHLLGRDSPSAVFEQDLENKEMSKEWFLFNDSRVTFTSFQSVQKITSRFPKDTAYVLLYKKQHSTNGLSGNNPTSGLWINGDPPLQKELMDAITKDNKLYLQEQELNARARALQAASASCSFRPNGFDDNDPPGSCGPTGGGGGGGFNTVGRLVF
Outline: as §1

USP39 = biological target: T3, USP39 (UniProt Q53GS9)
T3 sequence (whole entry): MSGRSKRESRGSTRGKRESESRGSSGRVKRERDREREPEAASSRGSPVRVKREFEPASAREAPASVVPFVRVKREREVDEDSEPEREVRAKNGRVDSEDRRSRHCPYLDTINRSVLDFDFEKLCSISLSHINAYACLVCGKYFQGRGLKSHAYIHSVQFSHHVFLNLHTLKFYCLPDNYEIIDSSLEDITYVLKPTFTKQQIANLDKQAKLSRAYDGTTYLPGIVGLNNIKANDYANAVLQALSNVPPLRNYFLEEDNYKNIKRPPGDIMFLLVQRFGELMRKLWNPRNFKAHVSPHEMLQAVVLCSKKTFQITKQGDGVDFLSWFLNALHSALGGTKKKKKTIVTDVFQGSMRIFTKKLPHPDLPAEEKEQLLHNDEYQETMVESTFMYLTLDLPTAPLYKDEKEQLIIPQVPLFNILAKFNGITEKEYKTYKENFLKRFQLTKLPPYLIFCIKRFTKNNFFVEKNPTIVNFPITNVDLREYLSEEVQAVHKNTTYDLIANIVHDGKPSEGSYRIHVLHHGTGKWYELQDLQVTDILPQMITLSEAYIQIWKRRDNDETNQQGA
Outline: as §1

USP4 = biological target: T4, USP4 (UniProt Q13107)
T4 sequence (whole entry): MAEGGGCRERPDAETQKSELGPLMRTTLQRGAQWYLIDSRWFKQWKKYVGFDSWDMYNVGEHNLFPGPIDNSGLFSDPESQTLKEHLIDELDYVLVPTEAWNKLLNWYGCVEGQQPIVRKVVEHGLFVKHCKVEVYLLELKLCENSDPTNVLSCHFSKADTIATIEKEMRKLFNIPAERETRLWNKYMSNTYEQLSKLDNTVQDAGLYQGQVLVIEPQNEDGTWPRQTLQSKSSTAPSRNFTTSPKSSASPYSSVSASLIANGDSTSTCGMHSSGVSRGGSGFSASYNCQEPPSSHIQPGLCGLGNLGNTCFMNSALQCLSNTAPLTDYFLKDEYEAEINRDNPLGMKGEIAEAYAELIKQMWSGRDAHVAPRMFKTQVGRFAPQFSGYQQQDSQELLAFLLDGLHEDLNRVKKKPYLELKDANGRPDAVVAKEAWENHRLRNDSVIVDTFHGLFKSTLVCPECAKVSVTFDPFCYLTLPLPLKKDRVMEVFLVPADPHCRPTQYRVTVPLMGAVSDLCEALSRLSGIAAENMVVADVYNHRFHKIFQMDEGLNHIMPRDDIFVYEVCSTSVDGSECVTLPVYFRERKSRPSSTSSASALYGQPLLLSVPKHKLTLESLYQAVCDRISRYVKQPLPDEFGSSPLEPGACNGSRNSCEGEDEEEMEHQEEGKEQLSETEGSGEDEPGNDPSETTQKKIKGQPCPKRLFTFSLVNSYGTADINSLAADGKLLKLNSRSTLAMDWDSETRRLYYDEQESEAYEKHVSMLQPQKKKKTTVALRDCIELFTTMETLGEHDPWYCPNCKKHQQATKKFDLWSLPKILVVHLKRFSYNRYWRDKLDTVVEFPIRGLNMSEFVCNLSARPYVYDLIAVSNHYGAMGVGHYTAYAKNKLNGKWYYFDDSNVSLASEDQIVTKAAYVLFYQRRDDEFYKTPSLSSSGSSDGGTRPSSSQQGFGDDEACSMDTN
Outline: as §1

Measured: log2 ratio of Biotin-Ahx-Ub-VS probe labelling

Sequence of USP34 (Q70CQ2 whole entry, the tested form may be a part): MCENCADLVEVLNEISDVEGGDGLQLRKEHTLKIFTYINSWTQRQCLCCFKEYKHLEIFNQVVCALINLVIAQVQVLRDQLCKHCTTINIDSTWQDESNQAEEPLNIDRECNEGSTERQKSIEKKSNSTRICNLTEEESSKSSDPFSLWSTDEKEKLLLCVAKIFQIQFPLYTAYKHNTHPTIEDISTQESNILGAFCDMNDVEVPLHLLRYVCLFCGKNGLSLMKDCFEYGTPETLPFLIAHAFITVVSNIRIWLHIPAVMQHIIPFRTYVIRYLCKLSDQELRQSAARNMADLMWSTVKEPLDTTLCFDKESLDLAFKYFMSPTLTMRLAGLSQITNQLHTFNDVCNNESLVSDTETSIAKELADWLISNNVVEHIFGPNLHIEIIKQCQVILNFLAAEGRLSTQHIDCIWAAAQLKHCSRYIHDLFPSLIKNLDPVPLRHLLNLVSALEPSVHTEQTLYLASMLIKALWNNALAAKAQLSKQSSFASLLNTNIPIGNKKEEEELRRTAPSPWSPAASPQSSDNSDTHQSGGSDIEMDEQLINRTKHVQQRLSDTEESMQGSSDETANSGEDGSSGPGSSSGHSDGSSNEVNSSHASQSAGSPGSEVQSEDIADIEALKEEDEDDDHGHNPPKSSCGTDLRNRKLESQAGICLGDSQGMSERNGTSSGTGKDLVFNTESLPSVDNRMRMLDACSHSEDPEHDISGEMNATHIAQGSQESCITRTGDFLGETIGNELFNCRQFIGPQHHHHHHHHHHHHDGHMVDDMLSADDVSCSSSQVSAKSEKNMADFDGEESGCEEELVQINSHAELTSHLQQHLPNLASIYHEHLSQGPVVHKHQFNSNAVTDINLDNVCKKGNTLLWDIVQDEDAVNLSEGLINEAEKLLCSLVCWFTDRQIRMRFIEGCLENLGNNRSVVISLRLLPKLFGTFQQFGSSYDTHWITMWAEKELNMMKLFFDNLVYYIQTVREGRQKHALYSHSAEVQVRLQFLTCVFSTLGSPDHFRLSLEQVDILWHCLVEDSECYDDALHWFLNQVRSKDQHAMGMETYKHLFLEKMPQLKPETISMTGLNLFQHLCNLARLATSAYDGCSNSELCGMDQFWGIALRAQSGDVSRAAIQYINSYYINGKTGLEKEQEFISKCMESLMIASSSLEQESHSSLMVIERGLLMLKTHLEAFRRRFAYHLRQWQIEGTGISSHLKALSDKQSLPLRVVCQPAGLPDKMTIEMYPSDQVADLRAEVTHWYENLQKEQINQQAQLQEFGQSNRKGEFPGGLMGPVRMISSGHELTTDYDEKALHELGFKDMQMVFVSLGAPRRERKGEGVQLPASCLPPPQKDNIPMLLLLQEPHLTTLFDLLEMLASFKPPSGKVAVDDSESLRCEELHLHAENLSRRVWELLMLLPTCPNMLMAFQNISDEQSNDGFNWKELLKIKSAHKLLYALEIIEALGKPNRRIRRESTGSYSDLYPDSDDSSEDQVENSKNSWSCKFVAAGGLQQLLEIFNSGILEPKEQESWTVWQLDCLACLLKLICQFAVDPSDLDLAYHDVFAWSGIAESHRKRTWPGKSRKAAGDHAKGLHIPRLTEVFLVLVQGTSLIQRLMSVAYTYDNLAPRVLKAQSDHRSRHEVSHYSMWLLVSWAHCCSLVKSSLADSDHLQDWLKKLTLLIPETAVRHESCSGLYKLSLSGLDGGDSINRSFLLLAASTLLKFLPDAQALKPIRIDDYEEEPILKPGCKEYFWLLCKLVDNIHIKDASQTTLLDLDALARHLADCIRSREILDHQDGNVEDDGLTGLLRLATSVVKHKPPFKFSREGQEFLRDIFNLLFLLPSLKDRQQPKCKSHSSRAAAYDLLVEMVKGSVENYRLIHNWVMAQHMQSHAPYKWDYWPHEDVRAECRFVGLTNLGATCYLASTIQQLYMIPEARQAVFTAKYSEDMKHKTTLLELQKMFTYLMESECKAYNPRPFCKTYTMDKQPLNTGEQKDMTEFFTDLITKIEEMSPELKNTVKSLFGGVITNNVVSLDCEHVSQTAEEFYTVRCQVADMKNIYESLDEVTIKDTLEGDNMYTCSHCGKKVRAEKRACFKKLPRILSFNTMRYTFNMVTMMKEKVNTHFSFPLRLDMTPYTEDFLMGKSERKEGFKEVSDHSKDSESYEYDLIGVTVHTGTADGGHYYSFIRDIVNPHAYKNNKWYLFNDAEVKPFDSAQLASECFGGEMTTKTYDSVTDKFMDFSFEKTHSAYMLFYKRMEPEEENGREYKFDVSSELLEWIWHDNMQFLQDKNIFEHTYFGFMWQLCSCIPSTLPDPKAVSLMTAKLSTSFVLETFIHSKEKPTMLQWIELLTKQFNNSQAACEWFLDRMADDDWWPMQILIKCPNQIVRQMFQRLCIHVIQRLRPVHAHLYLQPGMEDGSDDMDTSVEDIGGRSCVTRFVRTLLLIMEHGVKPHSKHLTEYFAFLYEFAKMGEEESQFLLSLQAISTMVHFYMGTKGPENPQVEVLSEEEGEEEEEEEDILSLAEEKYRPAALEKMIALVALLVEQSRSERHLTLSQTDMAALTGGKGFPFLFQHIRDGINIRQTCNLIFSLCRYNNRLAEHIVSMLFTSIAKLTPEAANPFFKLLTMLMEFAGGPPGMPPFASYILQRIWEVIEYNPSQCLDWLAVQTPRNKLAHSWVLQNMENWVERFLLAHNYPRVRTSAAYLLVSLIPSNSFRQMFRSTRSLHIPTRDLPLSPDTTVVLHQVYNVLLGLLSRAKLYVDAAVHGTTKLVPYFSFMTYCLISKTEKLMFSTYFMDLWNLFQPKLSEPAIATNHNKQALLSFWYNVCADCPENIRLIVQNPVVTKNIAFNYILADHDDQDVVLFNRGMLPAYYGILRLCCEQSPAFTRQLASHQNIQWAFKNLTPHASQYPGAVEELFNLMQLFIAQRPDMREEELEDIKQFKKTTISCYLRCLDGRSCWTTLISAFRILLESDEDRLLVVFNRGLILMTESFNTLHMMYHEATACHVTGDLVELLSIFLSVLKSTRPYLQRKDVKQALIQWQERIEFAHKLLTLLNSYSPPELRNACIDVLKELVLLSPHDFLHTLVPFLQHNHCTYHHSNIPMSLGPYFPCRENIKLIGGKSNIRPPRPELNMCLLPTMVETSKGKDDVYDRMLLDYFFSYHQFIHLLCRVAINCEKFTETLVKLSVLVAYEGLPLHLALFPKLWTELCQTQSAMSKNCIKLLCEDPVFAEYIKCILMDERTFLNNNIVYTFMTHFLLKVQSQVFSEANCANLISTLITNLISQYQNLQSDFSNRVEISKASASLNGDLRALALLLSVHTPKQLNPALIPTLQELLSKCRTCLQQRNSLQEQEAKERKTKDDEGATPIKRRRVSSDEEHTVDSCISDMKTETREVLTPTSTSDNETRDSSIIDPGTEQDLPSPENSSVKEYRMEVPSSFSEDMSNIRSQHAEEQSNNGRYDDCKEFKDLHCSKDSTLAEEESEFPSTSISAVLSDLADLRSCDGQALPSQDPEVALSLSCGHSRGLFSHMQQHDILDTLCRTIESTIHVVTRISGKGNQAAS

O=C(CCl)N1CCc2nc[nH]c2C1c1ccc(Cl)cc1 (stereo not given)
inactive: USP34 -0.355 | USP36 -0.00322 | USP38 -0.0469 | USP39 0.0317 | USP4 -0.375
